Only a selection was taken, and hits are over-represented in it overall.
RmlCD inh mix – RmlC/RmlD inhibition, mixture screen; RmlC/RmlD coupled enzyme inhibition, 384-well mixture HTS; inhibition, % at 5.5 µM; 110,000 compounds, 0.39% hits; AID 1532; in the data active = inhibition above about 30%, passing the limit was not always enough; inconclusive = no clear call, values can overlap the other calls
HIV RNase H inh-1 – inhibitors of HIV-1 reverse transcriptase RNase H; RT-RNase H RNA/DNA duplex cleavage, fluorescence; 65,000 compounds, 1.9% hits; P04585; inhibition, % at 10 µM; in the data active = inhibition above about 50%
HIV RNase H inh-2 – confirmation of HIV-1 reverse transcriptase RNase H inhibitors | shares compounds with HIV RNase H inh-1 | Recombinant RT RNase H, fluorescent RNA/DNA duplex cleavage | 1,000 compounds, 39% hits | inhibition, % at 10 µM; in the data active = inhibition above about 48%; inconclusive = no clear call, values can overlap the other calls
Each line names hits and unclear results; the compound was inactive in the other large screens (follow-up assays come after a bar, where shown).

O=C(Cn1c(=O)oc2cc(S(=O)(=O)N3CCCC3)ccc21)NC1CCCc2ccccc21 (centres undefined)	HIV RNase H inh-1 65 (no result: RmlCD inh mix) | HIV RNase H inh-2 76
O=S(=O)(NCCc1csc(-c2cccnc2)n1)c1ccc(Cl)s1	none
COc1cc(NC(=O)c2cccs2)c(C(=O)OCC(=O)NC(C)c2ccccc2)cc1OC (centres undefined)	none (no result: HIV RNase H inh-1)
CCOC(=O)c1ccccc1NC(=O)Cn1cnc2c(cnn2-c2ccccc2)c1=O	none
Cc1cccc(C)c1NC(=O)CSCC(=O)c1ccc(O)c(O)c1	HIV RNase H inh-1 87.5 | HIV RNase H inh-2 61.5
N#Cc1cc2c(nc1SCC(=O)Nc1sc3c(c1C#N)CCC3)CCCCC2	HIV RNase H inh-1 66 | HIV RNase H inh-2 inactive
Cc1nc(C(=O)NC2CCOCC2)sc1C1(C)CC(c2cccc([N+](=O)[O-])c2)=NO1 (centres undefined)	none (no result: HIV RNase H inh-1)
Cc1ccc(C)c(NC(=S)N(CCc2nc3cc(C)c(C)cc3[nH]2)Cc2cccnc2)c1	none (no result: HIV RNase H inh-1)
Cc1cc(NC(=O)CSc2nc(C3CC3)nc3sc4c(c23)CCC(C)C4)no1 (centres undefined)	HIV RNase H inh-1 70 | HIV RNase H inh-2 97
O=C(CCSc1ccc(Cl)cc1)NC12CC3CC(CC(C3)C1)C2	none (no result: HIV RNase H inh-1)
Cc1[nH]n(-c2ccccc2)c(=O)c1/C=N/c1ccccn1	none
Cn1ccnc1P(=S)(c1nccn1C)N1CCOCC1	HIV RNase H inh-1 87 | HIV RNase H inh-2 62
COc1cccc(-c2nnc3n2N=C(c2cccc(Br)c2)CS3)c1	HIV RNase H inh-1 54 | HIV RNase H inh-2 inconclusive
O=C(O)/C=C/c1ccc(O)c(O)c1	HIV RNase H inh-1 74 | HIV RNase H inh-2 76
COc1ccccc1-c1cc(C(=O)N2CCN(c3ccc(F)cc3)CC2)no1	HIV RNase H inh-1 72 | HIV RNase H inh-2 inactive
COc1ccccc1CNC(=O)c1cc2c(=O)n(C)c3ccccc3c2n1C	HIV RNase H inh-1 89 (no result: RmlCD inh mix) | HIV RNase H inh-2 88
C=CCn1c(SCC(=O)Nc2ccccc2OC)nnc1-c1ccco1	none
O=C(Nc1ccc2nc(-c3ccco3)c(-c3ccco3)nc2c1)N1CCCCCC1	HIV RNase H inh-1 96.5 | HIV RNase H inh-2 52.7
O=C(NCCCCc1ccccc1)C1CC(c2cc(C(F)(F)F)cc(C(F)(F)F)c2)=NO1 (centres undefined)	none (no result: HIV RNase H inh-1)
COc1ccc(-n2cnnc2SCC(=O)c2cc(C)n(Cc3cccs3)c2C)cc1	none
CCN(CC)CCCN1C(=O)C(O)=C(C(C)=O)C1c1ccc(OC)cc1OC (centres undefined)	none (no result: RmlCD inh mix)
COC(=O)C1=COC(C)C2CN3CCc4c([nH]c5cc(OC)c(OC)cc45)C3CC12 (centres undefined)	none (no result: HIV RNase H inh-1)
Cc1cccc(-c2nnc3n2N=C(c2ccc(Br)cc2)CS3)c1	none
COc1ccc(S(=O)(=O)N(CCc2ccccc2)CC(=O)NC(C)C)cc1	none (no result: HIV RNase H inh-1)
CCOC(=O)c1ccc(COC(=O)c2ccc(-c3nnc(-c4ccccc4)o3)cc2)o1	none
c1ccc2sc(SN3CCOCC3)nc2c1	HIV RNase H inh-1 79 | HIV RNase H inh-2 inactive
Cc1cc(C)c(NC(=O)C(C)Sc2nnc(-c3ccco3)n2-c2ccccc2)c(C)c1 (centres undefined)	none (no result: HIV RNase H inh-1)
C/C=C\C(=O)Nc1cccc(C2=NOC3(C2)C[C@H](C(N)=O)N(C(=O)[C@H]2CCC(=O)N2)C3)c1 (some centres undefined)	none (no result: HIV RNase H inh-1)
N#Cc1cc2c(nc1SCC(=O)Nc1nccs1)CCCCC2	none
COc1ccc(N2C(=O)C(Cl)=C(N3CCCC(C)C3)C2=O)cc1 (centres undefined)	none (no result: HIV RNase H inh-1)
CN(C)c1ccc(NC(=O)CSc2nc3c(c(=O)[nH]2)CCCC3)cc1	none
CCOc1cc(-c2c(C#N)c(N)nc3c2CCCC3C)ccc1O (centres undefined)	none
CCN1C(=O)/C(=C2/Sc3ccc(OC)cc3N2C)SC1=Nc1cccc(O)c1	HIV RNase H inh-1 51 | HIV RNase H inh-2 inactive
CCOC(=O)N1CCN(C(=O)c2ccc(NC(=O)c3ccc(C)cc3)cc2)CC1	none
Cc1ccc(-c2nnn(CC(=O)Nc3ccc4nn(-c5ccccc5)nc4c3)n2)o1	HIV RNase H inh-1 76 (no result: RmlCD inh mix) | HIV RNase H inh-2 inconclusive
CCn1c(-c2ccc(F)cc2)n[nH]c1=S	none
O=C(COc1ccc(Cl)cc1)Nc1ccccc1C(=O)NCc1ccco1	none
CC(=O)c1sc(N)c(C(=O)OC(C)C)c1C	none (no result: HIV RNase H inh-1)
c1ccc(Nc2nc3ccccc3[nH]2)nc1	HIV RNase H inh-1 80 | HIV RNase H inh-2 inactive
COC(=O)c1nn(-c2ccc3c(c2)OCO3)cc1O	none (no result: HIV RNase H inh-1)
COC(=O)c1ccc2c(c1)N(Cc1nc(-c3ccc(Cl)cc3)oc1C)C(=O)C1CCCN21 (centres undefined)	HIV RNase H inh-1 78 (no result: RmlCD inh mix) | HIV RNase H inh-2 96
CCCCn1c(=O)c(C(=O)Nc2nc3ccccc3[nH]2)c(O)c2ccccc21	none (no result: RmlCD inh mix)
Cc1oc2c(C)c3oc(=O)c4c(c3cc2c1C)CCC4	none
O=C1CC(Sc2nnc(-c3ccccc3)o2)C(=O)N1c1ccccc1 (centres undefined)	HIV RNase H inh-1 52 | HIV RNase H inh-2 inactive
COC(=O)c1sc(N2C(=O)c3oc4ccccc4c(=O)c3C2c2cccs2)nc1C (centres undefined)	HIV RNase H inh-1 93 | HIV RNase H inh-2 57
Cc1c(C(N)=O)sc(N)c1C(=O)OC(C)C	HIV RNase H inh-1 84 | HIV RNase H inh-2 inactive
CC(C)(C)C(=O)Nc1nc(C2CCCN2S(=O)(=O)c2ccc(Cl)cc2)cs1 (centres undefined)	none (no result: HIV RNase H inh-1)
O=C1OCC(CO)(CO)N=C1NNc1ccc(Cl)c(Cl)c1	none (no result: HIV RNase H inh-1)
CCC(=O)Nc1cccc(C2=NOC3(C2)C[C@H](C(N)=O)N(C(=O)CC#N)C3)c1 (some centres undefined)	none (no result: HIV RNase H inh-1)
COc1ccc(CCN(C)CCCC(C#N)(c2ccc(OC)c(OC)c2)C(C)C)cc1OC (centres undefined)	none (no result: RmlCD inh mix)
Cc1nc(C(=O)NCc2ccccc2)sc1C1(C)CC(c2ccccc2)=NO1 (centres undefined)	none (no result: HIV RNase H inh-1)
CCOC(=O)N1CCC(NC(=O)c2csc3c2CCCC3)CC1	none
O=C(Cc1ccccc1)N1CCN(C/C=C/c2ccccc2)CC1	none
CC1CCN(S(=O)(=O)c2ccc(NC(=O)Cn3nnc(-c4ccccc4)n3)cc2)CC1	HIV RNase H inh-1 70 | HIV RNase H inh-2 68
CN(C)CCCNc1oc(-c2ccccc2)nc1C#N	none
Oc1ccc(C(c2nnnn2C2CCCC2)N2CCc3ccccc3C2)cc1 (centres undefined)	none
CCCn1nnc(NC(=O)c2cc(Br)cc(Br)c2OC)n1	none
COc1ccc(-n2ncc3c(N4CCCCC4)ncnc32)cc1	none
CC(O)c1nc2ccccc2n1CCOc1ccccc1 (centres undefined)	none (no result: HIV RNase H inh-1)
CCn1ncc(C2=NOC(C(=O)NCc3ccc(OC)cc3)C2)c1C (centres undefined)	none
Cc1c(Cc2ccccc2)sc(N)c1C(N)=O	HIV RNase H inh-1 81.7 | HIV RNase H inh-2 inconclusive
CCn1c(N)c(C(=O)NCc2cccnc2)sc1=S	none (no result: RmlCD inh mix)
CCOc1ccc(NC(=O)c2ccccc2OCC(=O)c2ccccc2)cc1	none (no result: HIV RNase H inh-1)
N#Cc1sc2nc(-c3ccccc3)cc(-c3ccco3)c2c1N	HIV RNase H inh-1 95 | HIV RNase H inh-2 inactive
Clc1ccc(Cl)c(-c2nn3c(Cn4cnc5ccccc54)nnc3s2)c1	none
Cc1c(NS(=O)(=O)c2ccccc2)cc(Cl)c(O)c1C	HIV RNase H inh-1 74 | HIV RNase H inh-2 inactive
COc1nc(-c2ccc(Cl)cc2)ccc1-c1noc(-c2ccncc2)n1	HIV RNase H inh-1 64 (no result: RmlCD inh mix) | HIV RNase H inh-2 inactive
Nc1c(C(=O)NCc2cccnc2)sc(=S)n1-c1ccccc1	HIV RNase H inh-1 60 | HIV RNase H inh-2 63
O=C(NN1C(=O)c2ccc3c4c(ccc(c24)C1=O)CC3)c1ccc(Br)cc1	none (no result: HIV RNase H inh-1)
CCN(CC)C(=O)c1sc2nc(-c3cccs3)cc(-c3ccc(Cl)cc3)c2c1N	none (no result: HIV RNase H inh-1)

Compound activity from PubChem BioAssay.
